Assay outcomes as filed in PubChem.
Rows were chosen to be rich in hits. Some 0.93% of all compounds tested hit in one or more screens of this group.
HIF activator = HIF pathway transcriptional activators, primary screen, cell-based, U2OS HRE-luciferase, luminescence; hit rate 0.32% among 300,000; activation, % at 7.5 µM (by protocol); U2OS HRE-luciferase reporter; normalized: DMSO 0%, desferrioxamine 100%;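 active = mean activation of at least 10% of the iron chelator positive control signal, with at least half of replicates also reaching 10%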
CFTR F508del cor = F508del CFTR correction, initial screen, CFBE line, single point. CFBE cells, YFP halide quenching; stimulated with forskolin plus potentiator P3; % fluorescence drop versus neutral controls. activity (quench increase), % at 7.58 µM. hit rate 0.36% among 350,000. AID 720511, 2013;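 active = mean added fluorescence quench of at least 8% versus neutral control, with both replicates also reaching 8%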;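 also: cells transiently co-express mutant CFTR-F508del with the halide-sensitive YFP; corrector assay measuring rescue of mutant channel to the surface after 24 h compound exposure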
Jurkat NFkB inh = inhibitors of induced NF-kB luciferase reporter, primary screen, TCR NF-kB activation inhibitor project, cell-based, luminescence, uHTS; Jurkat, PMA/ionomycin-induced NF-kB luciferase reporter; inhibition, % at 4 µM; hit rate 0.53% among 330,000; in the data active = inhibition above about 50%
697 NFkB inh = inhibitors of PMA/ionomycin-induced NF-kB reporter, 697 cells, primary screen, B-cell NF-kB inhibitor project, cell-based, luminescence, uHTS. hit rate 0.33% among 330,000. AID 435022, 2010. inhibition, % at 4 µM. 697 B-cell NF-kB luciferase reporter, 16 h; in the data active = inhibition above about 35%
Jurkat NFkB conf = PMA/ionomycin-induced NF-kB reporter inhibitors, Jurkat retest, confirmation, T-cell NF-kB inhibitor project, cell-based, luminescence, single concentration | shares compounds with Jurkat NFkB inh | Jurkat NF-kB luciferase, 16 h | inhibition, % at 4 µM | hit rate 27% among 2,700 | AID 435020, 2010;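 active = inhibition reaching about 45% at 4 µM in either replicate, limit read from the data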
A number is an active result; – = inactive; · = no result shown.

SMILES	HIF activator	CFTR F508del cor	Jurkat NFkB inh	697 NFkB inh	Jurkat NFkB conf
COCC#Cc1ccc(CC[C@H]2O[C@H]3CC[C@@H](CO)O[C@H]3C[C@@H]2n2cc(C3CC3)nn2)cc1	·	–	·	·	·
COc1cc(/C=N/N=C(N)N)ccc1OCc1ccc(Cl)cc1	–	–	–	–	·
O=C(Nc1cccc(F)c1)N1CCCCN2[C@H](CO)[C@@H](c3ccc(C#Cc4ccccc4)cc3)[C@@H]2C1	·	–	·	·	·
CCOC(=O)c1ccc(NC(=O)Nc2ccon2)cc1	–	–	58.1	–	–
CCOc1ccccc1C1CC(=O)Nc2cc(C)c(C)cc21 (stereo not drawn)	–	–	52	–	–
COc1cc(C2C(C#N)=C(N)Oc3cc(O)ccc32)cc(OC)c1OC (stereo not drawn)	–	·	53	–	–
CCOC(=O)c1cc([N+](=O)[O-])sc1NC(=O)c1ccc(S(=O)(=O)N2CC3(C)CC2CC(C)(C)C3)cc1 (stereo not drawn)	–	–	57.1	–	–
C[C@H]1CN([C@@H](C)CO)C(=O)Cc2cc(NC(=O)Cn3cnnn3)ccc2O[C@H]1CN(C)Cc1ccc(C(=O)Nc2ccccc2N)cc1	·	–	·	·	·
COc1cccc(NC(=O)N(C)C[C@H]2OCc3cnnn3CCCC(=O)N([C@@H](C)CO)C[C@H]2C)c1	·	–	·	·	·
CCOc1ccccc1C1CC(=O)Nc2cc3c(cc21)OCCO3 (stereo not drawn)	–	·	70	–	57
CCOC(=O)c1c(NC(=O)CSc2c[nH]c3ccccc23)sc2c1CCCC2	–	–	–	–	·
C=CCNc1ncnc2c1cnn2-c1ccc(OC)cc1	–	·	–	–	–
O=C(Nc1ccncc1)C1CCCN(S(=O)(=O)c2cccc3cccnc23)C1 (stereo not drawn)	–	–	63.0	–	–
COc1cc2c(c(OC)c1OC)-c1ccc(NC(=O)c3ccccc3)c(=O)cc1[C@@H](NC(C)=O)CC2	–	–	–	–	–
Cc1cc(C)nc(/N=C(\N)Nc2ccc(OCCC(C)C)cc2)n1	–	–	60.7	–	–
C[C@H](CO)N1C[C@H](C)[C@H](CN(C)Cc2ccncc2)Oc2ncc(C#CC3CCCCC3)cc2C1=O	·	–	·	·	·
Cc1nc(-c2ccc(NC(=O)c3ccccc3)cc2)cs1	–	–	–	–	–
Cn1c(C(=O)Nc2ccc3c(c2)OCCO3)cc2sccc21	–	–	–	–	–
COc1cc(/C=C(\C#N)C(=O)Nc2cccc(C(=O)O)c2)ccc1OCc1ccc(Cl)cc1	–	–	–	–	–
Cc1ccc(C(=O)Nc2ccc(Cl)cc2C)c(Cl)c1	–	–	–	–	–
Cc1ccc(NC(=O)c2ccc(C)cc2)cc1	–	–	–	–	–
Cc1ccc2nc(-c3ccc(SCC(=O)Nc4ccc5c(c4)OCCO5)nc3)[nH]c2c1	–	·	–	–	–
COCC(=O)N1[C@H](CO)[C@@H](c2ccccc2)C12CN(C(=O)c1ccc(F)cc1)C2	·	–	·	·	·
Cc1cc2nnc(SCC(=O)NCc3ccco3)n2c2ccccc12	–	9.8	58	–	–
CCCCCCOc1ccc(/C(C)=N/NC2=NCCN2)cc1[N+](=O)[O-]	–	–	–	–	·
SMILES	HIF activator	CFTR F508del cor	Jurkat NFkB inh	697 NFkB inh	Jurkat NFkB conf
O=C(O)C[C@@H]1CC[C@@H](NC(=O)Nc2cc(F)ccc2F)[C@@H](CO)O1	·	–	·	·	·
CC(Oc1ccc(Br)cc1)C(=O)Nc1ccncc1 (stereo not drawn)	–	–	–	–	·
N#CC1=C2SC=C(c3ccc(Br)cc3)N2CCCC1=O	–	–	–	–	–
O=C1CCCC2=C1C(c1ccccc1O)C1=C(CCCC1=O)O2	–	·	–	–	·
CC(=O)Nc1ccc(S(=O)(=O)N2CCSc3ccccc32)cc1	·	–	55.6	–	49.1
C=CCn1c(C)cc(C(=O)CN2C(=O)NC3(CCCc4ccccc43)C2=O)c1C (stereo not drawn)	–	·	–	–	·
Cc1ccc(-c2ccc3c(c2)O[C@H](CN(C)Cc2ccncc2)[C@H](C)CN([C@H](C)CO)S3(=O)=O)cc1	·	–	·	·	·
CCCC#Cc1cnc2c(c1)C(=O)N([C@@H](C)CO)C[C@H](C)[C@H](CN(C)C(=O)CN1CCOCC1)O2	·	–	·	·	·
O=CNC1CCCc2c1[nH]c1ccc(Cl)cc21 (stereo not drawn)	–	·	–	–	·
O=c1[nH]c(-c2ccccn2)cc2ccccc12	–	·	61.7	–	–
